Shown are actives, neighbours in structure and some others; about 4.7% of the full set was active somewhere.
tim23-1 inh – inhibits growth of tim23-1 mutant yeast; S. cerevisiae tim23-1 growth, BacTiter-Glo luminescence, 24 h; inhibition, % at 20 µM; hit rate 1.3% among 330,000; AID 463212;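 active = growth inhibition of the mutant yeast at or above 50%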;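 note: temperature-sensitive mutant grown at 25 °C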
TIM10 inh – TIM10 yeast growth inhibition. inhibition, % at 10 µM. AID 463195. hit rate 1.4% among 330,000. S. cerevisiae TIM10 strain growth, BacTiter-Glo luminescence, 24 h;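 active = inhibition of 40% or more at the single tested concentration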;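 note: wild-type TIM10 isogenic control strain grown at permissive 25 °C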
SKKanGAS inh – inhibitors of SKKanGAS S. pyogenes growth in kanamycin (SK-promoter or general growth effect); BacTiter-Glo, 6 h; inhibition, % at 7.5 µM; hit rate 1.3% among 300,000; AID 1662;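 active = mean replicate score, as percent of positive control median, at least 50; inconclusive = mean below 50 but one replicate at or above 50; inactive = mean and every replicate below 50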;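 note: strain carries kanamycin resistance gene driven by streptokinase promoter and grows in 40 µg/ml kanamycin; loss of luminescence reflects streptokinase promoter inhibition or plain growth inhibition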
tim10-1 inh – tim10-1 yeast growth inhibition; hit rate 2.2% among 330,000; inhibition, % at 20 µM; AID 463190; S. cerevisiae tim10-1 ts strain growth, BacTiter-Glo, 24 h;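 active = inhibition of at least 40%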;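 note: mutant grown at 25 °C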
Calb FLC – C. albicans growth modulation with fluconazole; hit rate 0.57% among 300,000; growth inhibition, % (test concentration not listed); C. albicans CaCi-2 (fluconazole-resistant clinical isolate) + fluconazole, Alamar Blue growth, 48 h;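 active = growth inhibition above about 58% in most replicates, limit read from the data, passing the limit was not always enough; inconclusive = exactly half the replicates above a set limit; inactive = most replicates below a set limit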;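 note: all wells also contain fluconazole at 8 µg/ml as a sub-toxic cotreatment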
PfHsp90 yeast 2 – growth inhibition of yeast expressing Plasmodium Hsp90. inhibition, % at 9.4 µM. hit rate 0.32% among 310,000. S. cerevisiae expressing PfHsp90, BacTiter-Glo ATP, 48 h; yeast lacking PDR1 and PDR3 efflux regulators. AID 504621;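 active = every replicate shows inhibition above about 80%, whatever the replicate mean, limit read from the data; inconclusive = mean inhibition reaches the set limit but some replicate falls short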
tim23-1 confirm – tim23-1 yeast growth inhibition, confirmed. shares compounds with tim23-1 inh. S. cerevisiae tim23-1 growth, BacTiter-Glo luminescence, 24 h. inhibition, % at 20 µM. hit rate 83% among 4,400. AID 463218;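 active = inhibition above about 39% in either of two replicate wells at 20 µM, limit read from the data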;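 note: temperature-sensitive tim23-1 mutant grown at 25 °C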
Hits are given with their value; - = inactive; ? = inconclusive; . = no result given.

SMILES	tim23-1 inh	TIM10 inh	SKKanGAS inh	tim10-1 inh	Calb FLC	PfHsp90 yeast 2	tim23-1 confirm
O=C(NC1CCCN(c2ccc(C(F)(F)F)cn2)C1)c1ccncc1 (stereo not drawn)	-	-	-	-	-	-	.
Cn1c(-c2sc3ccccc3c2Cl)n[nH]c1=S	51.7	-	-	-	-	-	43.5
O=C(CN1CCN(C(=O)C2CC2)CC1)Nc1ccc(Cl)cc1F	-	-	.	-	.	.	.
CCc1nnc(NS(=O)(=O)c2ccc(NC(=S)NC(=O)/C=C/c3ccc(C(C)C)cc3)cc2)s1	52	-	87	-	-	-	55
NC(=O)NC(=O)COC(=O)CCSc1ccccc1	-	-	-	-	-	-	.
Cc1ccc(C(=O)/C=C/C(=O)c2ccc(C)cc2)cc1	58	-	62	-	-	-	-
O=C(CC(=O)c1cc(Cl)ccc1O)c1ccccc1	55	-	111	-	-	-	65
Cc1nc(NS(=O)(=O)c2ccccc2C)c2c3c(sc2n1)CCC3	52.7	-	-	-	-	.	51.0
CCCNC(=O)C(=O)NCCC1=CCCCC1	-	-	-	-	-	.	.
COc1cccc(C(=O)c2c(-c3ccccc3)ncc3cc(OC)c(OC)cc23)c1	54	-	.	-	.	-	-
CC1CC(C)CN(C(=O)/C(=C\c2ccccc2)c2ccccc2)C1 (stereo not drawn)	-	-	-	-	-	-	.
O=C(O)C(Oc1ccc2ccccc2c1)c1ccccc1 (stereo not drawn)	97	-	-	-	-	-	-
Cc1cc(N2CCN(Cc3nc(-c4ccc(Cl)cc4)oc3C)CC2)cc(C)n1	-	-	-	-	-	-	.
Cc1ccc(N(C(=O)c2cnccn2)C(C(=O)NC2CCCCC2)c2ccc(O)cc2)cc1 (stereo not drawn)	-	-	-	-	-	-	.
O=C(/C=C/c1ccc2c(c1)OCO2)c1ccc(F)cc1	-	-	-	-	-	-	.
O=S(=O)(c1ccc(Cl)cc1)N1CCN(c2ncnc3sccc23)CC1	58.1	-	.	-	.	-	-
Nc1[nH]n2c(=O)cc(-c3ccccc3)nc2c1N=Nc1ccc(S(N)(=O)=O)cc1	-	-	-	-	-	-	.
COc1cc(/C=C/c2ccc3cccc(O)c3n2)ccc1O	52	-	88	-	-	-	66
CCOc1ccccc1C(=O)N(Cc1ccc(C)o1)C1CCS(=O)(=O)C1 (stereo not drawn)	-	-	-	-	-	-	.
Cc1ccc(C)c(Nc2nc(-c3cccnc3)cs2)c1	50	-	-	-	-	-	-
CC(C)Cc1nnc(NC(=O)CCC(=O)N2CCN(c3ccccc3F)CC2)s1	-	-	-	-	-	-	.
O=C(Nc1ccc2nn(-c3ccccc3)nc2c1)c1cccnc1	52	-	.	-	-	-	-
Cc1nc2ccc(NC(=O)c3cccs3)cc2c(=O)n1Cc1ccc(Cl)cc1	62	-	-	-	?	-	46
COc1ccccc1C(=O)Nc1nc2ccccc2s1	58	-	-	-	-	-	48
Cc1cccc(-n2c(O)c(/C=N/NC(=O)c3ccccc3Cl)c3ccccc3c2=O)n1	-	-	-	-	?	-	.
SMILES	tim23-1 inh	TIM10 inh	SKKanGAS inh	tim10-1 inh	Calb FLC	PfHsp90 yeast 2	tim23-1 confirm
CCN(CC)c1ccc(NC(=S)NC(=O)C2CCC2)cc1	58	-	-	-	-	-	-
O=C(CN(Cc1ccc(Br)cc1)S(=O)(=O)c1ccccc1)NCc1cccnc1	-	-	-	-	-	-	.
CCN(CC)S(=O)(=O)c1ccc(C(=O)NCC(c2ccc(OC)cc2)N2CCOCC2)cc1 (stereo not drawn)	-	-	-	-	-	-	.
O=C(N/N=C/c1cc(Cl)ccc1O)C(=O)Nc1ccccc1OC(F)(F)C(F)F	.	.	.	.	.	-	.
CC(=O)NC(c1ccc(Cl)cc1Cl)c1ccc2cccnc2c1O (stereo not drawn)	58	-	73	-	-	106	57
O=C1C2C(c3ccccc3)C=CC(c3ccccc3)C2C(=O)N1c1cccnc1 (stereo not drawn)	-	-	-	-	-	-	.
O=C1CCC(C(=O)N2CCSCC2)CN1Cc1cccc(C(F)(F)F)c1 (stereo not drawn)	-	-	-	-	-	-	.
O=C(NCCc1ccccc1)C1CCC(CNc2nc(=S)[nH]c3ccccc23)CC1 (stereo not drawn)	-	-	-	-	-	-	.
O=C(Nc1ccc(F)c(Cl)c1)c1ccccc1	64	-	.	-	.	-	67
O=C(OCC(=O)C12CC3CC(CC(C3)C1)C2)c1ccc(O)cc1	63.3	-	.	-	.	99.4	60.8
O=C(O)c1ccc(N/N=C/c2ccc(-c3ccc(Br)cc3)o2)cc1	52	-	?	-	-	-	47
CCn1cc(C(=O)NN)c(=O)c2cc(F)c(N3CCCCC3)cc21	50.7	-	-	-	-	-	-
C=CCn1c(-c2ccc(OC)cc2)nc2nc3ccccc3nc21	-	-	-	-	-	-	.
COc1ccc(-c2cn3c(C)c(C(=O)N4CCCc5ccccc54)sc3n2)cc1	53	-	-	-	-	-	59
S=C(NCCSCc1c(Cl)cccc1Cl)Nc1ccccc1	50	-	.	-	95	.	51
COc1ccccc1OCCn1c(SCC(=O)O)nc2ccccc21	-	-	-	-	-	-	.
O=C(NCc1ccc2c3c(cccc13)C(=O)N2)c1cccs1	.	.	-	.	-	-	.
S=c1[nH]nc(C2CCCCC2)n1/N=C/c1ccc(Cl)cc1	63	-	-	-	-	-	-
CCCCCCSC1=C(C#N)C(c2ccccc2)CC(=O)N1 (stereo not drawn)	51	-	-	-	-	-	46
CCOc1ccccc1/C=C(\C#N)C(=O)NC1CC1	54.9	-	-	-	-	.	51.7
C=CCNC1=C(Cl)C(=O)c2ccccc2C1=O	54	-	-	-	-	-	44
CCOC(=O)c1nnc(-c2cccs2)nc1Oc1ccc(Cl)cc1	-	-	-	-	-	-	.
C/C(=N\NC(=O)c1cccc(Br)c1)c1ccccn1	52	-	110	-	-	-	-
CC(=O)Nc1ccc(S(=O)(=O)N(Cc2cccnc2)Cc2cc3ccc(C)cc3[nH]c2=O)cc1	52	-	-	-	-	-	53
CCOC(=O)c1cccc2c1-c1ccccc1/C2=N/O	71	-	-	-	-	-	54
SMILES	tim23-1 inh	TIM10 inh	SKKanGAS inh	tim10-1 inh	Calb FLC	PfHsp90 yeast 2	tim23-1 confirm
CCCCN(C(=O)c1ccc(C)cc1)c1c(N)n(CCC)c(=O)[nH]c1=O	53	-	-	-	-	-	54
COc1ccc(C2OCC(C)(C)CO2)cc1OC	.	.	.	.	.	-	.
O=C(Nc1ccc(F)c([N+](=O)[O-])c1)c1cccs1	53	-	-	-	-	-	49
CC1(C)C=Cc2c(ccc3c2OC[C@H](c2ccc(O)cc2O)C3)O1	75	-	.	-	.	106	-
NNC(=O)c1[nH]c2ccc(Br)cc2c1-c1ccccc1	53	-	-	-	-	-	50
CCCN(CC(=O)Nc1ccccc1C)C(=O)COc1c(C)cccc1C	-	-	.	-	.	-	.
